Publication PMC5540273 (PLoS ONE, 2017)

What was measured:
Settings in all cases: concentration: 1 μM, replicates: in singlicate; n = 1
[1] = system: RPS6KA4(Kin.Dom.1-N-terminal)
[2] = system: RPS6KA4(Kin.Dom.2-C-terminal)
[3] = system: RPS6KA5(Kin.Dom.1-N-terminal)
[4] = system: RPS6KA5(Kin.Dom.2-C-terminal)
[5] = system: T1, RSK1(Kin.Dom.1-N-terminal)
T1 construct: gene RPS6KA1

[6] = system: T2, RSK1(Kin.Dom.2-C-terminal)
T2 construct: gene RPS6KA1

[7] = system: T3, RSK2(Kin.Dom.1-N-terminal)
T3 construct: gene RPS6KA3

[8] = system: T4, RSK2(Kin.Dom.2-C-terminal)
T4 construct: gene RPS6KA3

[9] = system: T5, RSK3(Kin.Dom.1-N-terminal)
T5 construct: gene RPS6KA2

[10] = system: T6, RSK3(Kin.Dom.2-C-terminal)
T6 construct: gene RPS6KA2

[11] = system: T7, RSK4(Kin.Dom.1-N-terminal)
T7 construct: gene RPS6KA6

[12] = system: T8, RSK4(Kin.Dom.2-C-terminal)
T8 construct: gene RPS6KA6

S6K1 = system: S6K1
SBK1 = system: SBK1
SGK2 = system: SGK2
SGK3 = system: SGK3
SGK = system: SGK
SIK2 = system: SIK2
SIK = system: SIK
SLK = system: SLK
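Note: KINOMEscan kinase panel screen.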

| Compound | %Inh [1] | %Inh [2] | %Inh [3] | %Inh [4] | %Inh [5] | %Inh [6] | %Inh [7] | %Inh [8] | %Inh [9] | %Inh [10] | %Inh [11] | %Inh [12] | %Inh (S6K1) | %Inh (SBK1) | %Inh (SGK2) | %Inh (SGK3) | %Inh (SGK) | %Inh (SIK2) | %Inh (SIK) | %Inh (SLK) |
| --- | --- | --- | --- | --- | --- | --- | --- | --- | --- | --- | --- | --- | --- | --- | --- | --- | --- | --- | --- | --- |
| O=C(Nc1n[nH]c2nc(-c3ccccc3)ccc12)C1CC1 [SB-708999] | 5% | 0% | 13% | 4% | 0% | 0% | 0% | 32% | 4% | 0% | 30% | 1% | 17% | 9% | 15% | 47% | 23% | 0% | 28% | 12% |
| Nc1ncnc2scc(-c3ccc(NC(=O)Cc4cc(F)ccc4F)cc3)c12.O=C(O)C(F)(F)F [SB-731254-M] | 21% | 15% | 8% | 0% | 0% | 14% | 15% | 0% | 0% | 6% | 17% | 18% | 46% | 27% | 27% | 23% | 18% | 11% | 5% | 28% |
| Cc1cc(-c2ccnc(Nc3cccc(C#N)c3)n2)cc(C)c1O [GSK1440913] | 0% | 0% | 0% | 0% | 12% | 17% | 5% | 0% | 26% | 21% | 0% | 0% | 0% | 28% | 29% | 6% | 55% | 15% | 0% | 21% |
| Cn1cc(-c2ccc3c(c2)CCN3C(=O)Cc2cc(F)cc(F)c2F)c2c(N)ncnc21 [GSK2634140] | 19% | 0% | 20% | 0% | 21% | 0% | 12% | 0% | 12% | 0% | 0% | 0% | 17% | 16% | 4% | 0% | 0% | 0% | 8% | 60% |
| Cc1ccc(NC(=O)c2cccc(N3CCCCC3)c2)cc1-c1ccc(C(=O)NCC2CC2)cc1 [GSK1917008] | 28% | 0% | 33% | 8% | 18% | 1% | 15% | 21% | 12% | 5% | 0% | 37% | 8% | 10% | 11% | 7% | 0% | 93.3% | 8% | 10% |
| CC(C)c1nc(-c2ccc(F)c(NS(=O)(=O)c3c(F)cccc3F)c2)c(-c2ccnc(Nc3ccc(N4CCOCC4)nc3)n2)s1 [GSK1804250] | 6% | 0% | 15% | 3% | 25% | 9% | 22% | 27% | 24% | 6% | 0% | 16% | 3% | 25% | 8% | 20% | 25% | 88% | 99.5% | 91.4% |
| Cl.Cl.NCC(NC(=O)c1cc(-c2cccnc2)c(-c2ccnc3[nH]ccc23)s1)c1ccccc1 (stereo not drawn) [GSK1323434] | 58% | 0% | 18% | 57% | 61% | 53% | 29% | 40% | 0% | 0% | 0% | 31% | 27% | 42% | 51% | 70% | 27% | 0% | 12% | 32% |
| COc1cccc(C2=C(Nc3cccc(O)c3)C(=O)NC2=O)c1 [SB-390771] | 21% | 0% | 21% | 2% | 84% | 0% | 8% | 28% | 84% | 7% | 0% | 37% | 11% | 4% | 0% | 16% | 0% | 3% | 0% | 69% |
| CC(C)NCC(Cc1ccccc1)NC(=O)c1cc(Br)c(-c2ccnc3[nH]ccc23)s1.Cl.Cl (stereo not drawn) [GSK1383281] | 76% | 0% | 48% | 22% | 50% | 0% | 25% | 0% | 16% | 6% | 5% | 20% | 56% | 45% | 0% | 66% | 59% | 0% | 4% | 0% |
| COc1cc(Nc2nccc(N3CCC(NS(=O)(=O)c4ccc(NC(C)=O)cc4)CC3)n2)cc(OC)c1OC [GSK1379825] | 0% | 0% | 27% | 0% | 0% | 0% | 5% | 24% | 11% | 2% | 0% | 3% | 0% | 14% | 15% | 0% | 9% | 61% | 0% | 48% |
| Cl.O=C(Nc1ccc(Oc2ccc3[nH]c(NC(=O)c4ccco4)nc3c2)cc1)Nc1cc(C(F)(F)F)ccc1F [GW683134] | 16% | 0% | 14% | 6% | 0% | 16% | 3% | 3% | 54% | 9% | 0% | 13% | 45% | 3% | 14% | 0% | 0% | 0% | 0% | 83% |
| CS(=O)(=O)c1cccc(CNc2nc(Nc3ccc4c(c3)CCC(=O)N4)ncc2C(F)(F)F)c1 | 26% | 0% | 0% | 5% | 44% | 0% | 80% | 0% | 59% | 0% | 85% | 0% | 16% | 67% | 0% | 2% | 27% | 23% | 0% | 20% |
| O=C(Nc1n[nH]c2nc(-c3ccccc3O)ccc12)C1CC1 [SB-711880] | 0% | 7% | 0% | 0% | 4% | 0% | 54% | 0% | 11% | 31% | 51% | 28% | 26% | 0% | 31% | 8% | 30% | 58% | 0% | 49% |
| Cl.Cl.NC(CNC(=O)c1cc(Br)c(-c2ccnc3[nH]ccc23)s1)c1ccccc1 (stereo not drawn) [GSK1322949] | 37% | 62% | 37% | 33% | 10% | 26% | 37% | 22% | 14% | 14% | 0% | 16% | 39% | 51% | 16% | 66% | 46% | 6% | 4% | 20% |
| CC(=O)Nc1cn2nc(Oc3cccc(NC(=O)c4cccc(C(F)(F)F)c4)c3)ccc2n1 | 47% | 0% | 0% | 6% | 0% | 0% | 0% | 30% | 0% | 5% | 0% | 9% | 0% | 0% | 1% | 0% | 0% | 18% | 32% | 21% |
| CN1CCN(Cc2ccc(NC(=O)Nc3ccc(N(C)c4ccnc(Nc5ccc(CS(C)(=O)=O)cc5)n4)cc3)cc2)CC1.Cl [GW827654] | 39% | 16% | 0% | 0% | 75% | 15% | 0% | 46% | 42% | 25% | 6% | 57% | 17% | 0% | 58% | 21% | 53% | 15% | 22% | 97.3% |
| COc1cccc(CC(=O)N2CCc3cc(-c4cn(C)c5ncnc(N)c45)ccc32)c1 [GSK2608899] | 28% | 0% | 1% | 11% | 21% | 27% | 16% | 17% | 22% | 20% | 0% | 29% | 13% | 20% | 2% | 2% | 0% | 0% | 17% | 65% |
| NCCC(NC(=O)c1cc(Br)c(-c2ccnc3[nH]ccc23)s1)c1ccccc1.O=C(O)C(F)(F)F.O=C(O)C(F)(F)F (stereo not drawn) [GSK1307810] | 44% | 39% | 46% | 46% | 37% | 31% | 44% | 0% | 13% | 0% | 53% | 4% | 48% | 66% | 67% | 64% | 78% | 0% | 0% | 16% |
| Nc1ncc(-c2cn[nH]c2)c2scc(-c3ccc4c(c3)CCN4C(=O)Cc3ccccc3)c12 [GSK2593067] | 37% | 0% | 24% | 0% | 22% | 2% | 0% | 2% | 31% | 0% | 0% | 0% | 8% | 0% | 0% | 0% | 0% | 0% | 59% | 73% |
| CN(c1ccc(NC(=O)Nc2cccc(Cl)c2)cc1)c1ccnc(N)n1.Cl [GW830707] | 21% | 0% | 4% | 0% | 0% | 0% | 0% | 0% | 0% | 0% | 0% | 0% | 0% | 3% | 0% | 0% | 0% | 0% | 0% | 20% |
| Cc1ccc(NC(=O)c2ccnc(N3CCCCC3)c2)cc1-c1ccc(C(=O)NCC2CC2)cc1 [GW775610] | 0% | 0% | 0% | 0% | 0% | 100% | 0% | 0% | 16% | 15% | 0% | 39% | 19% | 0% | 5% | 0% | 0% | 0% | 0% | 5% |
